40 compounds from PubChem BioAssay (NCI) can be followed below.

About 83,000 compounds went through this panel and 20% of them were active in at least one assay; those are over-represented in the sample as a whole.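 The test compound was applied at a single concentration to cells in 96-well plates for 48 hours, and percent growth was recorded.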 Calls of active or inactive are those of the source. The calls were made as follows: active = growth percent below 10; inactive = the rest.

This experiment deals with MDA-MB-468 breast. Kind of experiment: NCI-60 one-dose screen, 48 h (100 = growth as untreated, 0 = no growth, -100 = all killed). To be noted: 10 µM unless noted.
Regarding `O=C1CSC(=S)N1CCc1ccc(O)cc1`, the growth was 40.5% (inactive).
`COc1cc(/C=C/C(=O)c2ccccc2)ccc1Oc1nc(NCCO)nc(N2CCOCC2)n1`: the growth is 103% (inactive).
Turning to `COc1ccc(-c2nc3c(N)c(CO)c(C)nc3o2)cc1`, the growth was 67.5% (inactive).
For the compound `Cn1ccnc1C(=O)/C=C/c1ccc(NC(=O)c2c(F)c(F)c(F)c(F)c2F)cc1`, the growth is 92.1% (inactive).
Turning to `CC(C)C(=O)Nc1ncc(C(=O)NCCN(Cc2ccccc2)C(=O)c2ccc(S(=O)(=O)Nc3ccccc3)cc2)s1`, the growth was 80.3% (inactive).
Consider `C[C@H](C(=O)N(CCc1ccc(Cl)c(Cl)c1)Cc1cncs1)[C@@H]1CC[C@H](C[C@H](C)n2cc(CN3CCC(c4ccc(Cl)cc4)CC3)nn2)O1`, for which the growth is 90.3% (inactive).
`CCCc1n(Cc2ccc3ccccc3n2)cc[n+]1Cc1ccc2ccccc2n1`: the growth is -39.9% (active).
Turning to `Nc1nc2ncc(CCNc3ccc(C(=O)NC(CCC(=O)O)C(=O)O)cc3)nc2c(=O)[nH]1` (stereo not given), the growth was 96.7% (inactive).
As for `CC[C@@]1(OC(=O)CN(C)C)C(=O)OCc2c1cc1n(c2=O)Cc2cc3c(N)cccc3nc2-1`, the figure is -66.4% (active); as for `COc1ccc(-c2nn(Cc3ccccc3)c3c2-c2oncc2CC3)cc1OC`, 99.9% (inactive); as for `O=C(Nc1cc(Br)ccn1)c1cc2cc(Nc3nc(-c4ccccc4)nc4ccccc34)ccc2oc1=O`, 123% (inactive).
Consider `COc1cc2c(cc1OC)-c1ccc3cc4c(cc3c1N(CCCN1CCCCC1)C2)OCO4`, for which the growth was 56.5% (inactive).
As for `Cc1ccc2c(c1)C(=O)c1c-2c(OCCCN(C)C)nc2ccccc12`, the growth is 28.9% (inactive).
For `O=C(O)CSCSCC(=O)O`, the growth was 91.2% (inactive).
As for `NCCNc1nc2ccccc2c2c(=O)c3cc(F)ccc3sc12`, the growth was 67.2% (inactive).
The same measure for `O=C1[C@@H]2Cc3c([nH]c4ccccc34)[C@H](c3ccc(Cl)cc3)N2C(=O)CN1C1CCN(Cc2ccccc2)CC1`: 23.1% (inactive); for `CCN(CC)CCN1C(=O)c2c(c(C)c3c(oc4cc(OC)ccc43)c2C)C1=O`: 114% (inactive).
As to `CC(C)(C)c1nn(-c2ccccc2)c2c1C(=O)CSC(c1ccc3c(c1)OCO3)N2` (stereo not given), the growth is 120% (inactive).
As for `C=C1C(=O)O[C@H]2[C@H]1CC/C(COC(=O)NCC(C)c1ccc(CC(C)C)cc1)=C\CC[C@@]1(C)O[C@@H]21` (stereo not given in full), the figure is -64% (active); as for `C[C@]12CC[C@H](O)CC1=CC[C@@H]1[C@@H]2CC[C@]2(C)C(c3cccnc3)=CC[C@@H]12`, 15.2% (inactive).
For `Cc1cc(Nc2nc(SCc3ccc(C(=O)Nc4ccc(F)cc4N)cc3)nn3cccc23)n[nH]1`, the growth is 47.7% (inactive).
Take `C#Cc1cccc(NC(=O)C2CCCN(C(=O)CCl)C2)c1` (stereo not given): the growth was 66.3% [8.25 µM] (inactive).
For `CC[C@@H](CO)Nc1ccc2ncc(C#Cc3cncc(C(=O)Nc4ccc(CN5CCN(C)CC5)c(C(F)(F)F)c4)c3)n2n1`, the growth was -68.4% (active).
The same measure for `COc1ccc(-c2nc(-c3ccccc3)c(-c3ccccc3)n2C2CC2)cc1OC1CCCCC1`: 58.8% (inactive); for `Nc1nc(NC2CC2)cc(-c2cccc(Cl)c2Cl)n1`: 30.8% (inactive); for `O=C(Nc1ccc(Oc2cccc(Cl)c2)c(Cl)c1)c1cccnn1`: 63.3% (inactive).
The same measure for `Nc1nc2ccc([C@@H]3Nc4ccc5[nH]ncc5c4[C@H]4[C@H]5CCC(C5)[C@H]43)cc2s1`: -14.4% (active); for `COc1ccc(/C=N/NC(N)=S)cc1`: 82.6% (inactive).
Take `COc1cc(-c2csc(NC(=O)c3cc(-n4cnc(C)c4)cc(C(F)(F)F)c3)n2)cc(OC)c1OC`: the growth was 78.4% (inactive).
Turning to `O=C(N/N=C\c1cc(Br)ccc1O)c1ccncc1`, the growth was 24% (inactive).
In the case of `COc1cc(-c2nc(SCc3ccc(C)cc3)[nH]c(=O)c2C#N)ccc1OCc1ccccc1`, the growth is 87.3% (inactive).
Take `OCCN1CCN(CCCN2c3ccccc3Sc3ccc(Cl)cc32)CC1`: the growth is 25.3% (inactive).
The same measure for `C(=C(\C1=NCCN1)n1cnc2ccccc21)/c1ccc2ccccc2c1`: 26.2% (inactive); for `FC(F)(F)c1cc(Nc2cccc(Oc3ccc(NC4=NCCN4)nc3)c2)ccc1Cl`: -37.6% (active).
The same measure for `Cc1ccc(NC(=O)c2ccc(Nc3ncnc4c3cnn4-c3cccc(F)c3)cc2)cc1`: 96.6% (inactive).
As for `CC(C)CCCC(=O)O`, the figure is 90.8% (inactive).
As to `O=C1/C(=C/c2ccc(Cl)c(Cl)c2)CN(C(=O)C(Cl)Cl)C/C1=C\c1ccc(Cl)c(Cl)c1`, the growth was -52.5% (active).
On to `CC(=O)c1cc2c(N)c(C(=O)Nc3cccc(Cl)c3)sc2nc1C`, for which the growth was 45.3% (inactive).
For `O=C(/C=C/c1ccc[nH]1)c1ccc(-n2ccc(C(F)(F)F)n2)cc1`, the growth was 90.3% (inactive).
As to `CCOc1ccc(/C=N\N=C\c2ccc(OCC)cc2)cc1`, the growth was 77% (inactive).
